The values below come from PubChem BioAssay (NCATS).

Results filed as inconclusive are left out. Values without a mark were called inactive. The source made the active and inactive calls. Unless noted, the call rests on the fitted dose curve.

Assay [1] can be described thus: qHTS for Inhibitors of the Functional Ribonucleoprotein Complex (vRNP) of Lassa (LASV) Arenavirus: LASV Primary Screen - GLuc reporter signal (AID 1347082; calls by dose curve; tested in HEK293 reporter line; further: nearly all actives have a fitted effect of over 60% in size). A general note: In qHTS, concentration-response curves come from the screen itself.
The nature of assay [2]: qHTS for Inhibitors of the Functional Ribonucleoprotein Complex (vRNP) of Lassa (LASV) Arenavirus: Viability assay - alamar blue signal for LASV Primary Screen (AID 1347083; calls by dose curve; tested in HEK293 reporter line; further: nearly all actives have a fitted effect of over 80% in size).
Assay [3] can be described thus: qHTS for Inhibitors of the Functional Ribonucleoprotein Complex (vRNP) of Lymphocytic Choriomeningitis Arenaviruses (LCMV): Viability assay - alamar blue signal for LCMV Primary Screen (AID 1347085; calls by dose curve; tested in HEK293 reporter line; further: nearly all actives have a fitted effect of over 80% in size).
For assay [4], the target named is Nucleoprotein (Lymphocytic choriomeningitis virus (strain Armstrong)) (UniProt P09992). The assay can be described thus: qHTS for Inhibitors of the Functional Ribonucleoprotein Complex (vRNP) of Lymphocytic Choriomeningitis Arenaviruses (LCMV): LCMV Primary Screen - GLuc reporter signal (AID 1347086). Further: nearly all actives have a fitted effect of over 70% in size.
Chain of Nucleoprotein (Lymphocytic choriomeningitis virus (strain Armstrong)) (P09992 whole entry, looked up): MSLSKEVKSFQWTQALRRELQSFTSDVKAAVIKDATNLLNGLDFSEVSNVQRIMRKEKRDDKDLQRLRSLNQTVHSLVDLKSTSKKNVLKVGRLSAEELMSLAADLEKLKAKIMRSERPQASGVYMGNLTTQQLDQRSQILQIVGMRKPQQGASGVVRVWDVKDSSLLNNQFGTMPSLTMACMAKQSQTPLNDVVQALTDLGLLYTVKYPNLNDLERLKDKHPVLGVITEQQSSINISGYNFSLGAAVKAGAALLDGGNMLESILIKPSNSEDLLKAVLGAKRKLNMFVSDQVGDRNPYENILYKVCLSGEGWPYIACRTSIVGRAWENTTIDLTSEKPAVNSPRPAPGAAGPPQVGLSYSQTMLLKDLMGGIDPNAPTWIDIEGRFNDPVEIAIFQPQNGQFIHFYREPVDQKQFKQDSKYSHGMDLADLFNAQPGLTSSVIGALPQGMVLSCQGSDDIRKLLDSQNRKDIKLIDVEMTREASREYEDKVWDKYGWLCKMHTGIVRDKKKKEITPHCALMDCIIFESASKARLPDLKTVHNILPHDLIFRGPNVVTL
Potency means the concentration at half of the fitted maximal effect.

For the compound `C[C@@H]1NC(=O)N[C@@H]1CCCCCC(=O)O`, the Potency result in assay [1], in assay [2], in assay [3] and in assay [4] was “inactive” throughout.
For `CC(=O)O[C@H]1C(=O)[C@@]2(C)C([C@H](OC(=O)c3ccccc3)[C@]3(O)C[C@H](OC(=O)[C@H](O)[C@@H](NC(=O)c4ccccc4)c4ccccc4)C(C)=C1C3(C)C)[C@]1(OC(C)=O)CO[C@@H]1C[C@H]2O` (stereo not given in full), the Potency result in assay [1], in assay [2], in assay [3] and in assay [4] was “inactive” in each case.
Take `CCNC(=O)Nc1ccc(-c2nc3c(c(N4CCOC[C@H]4C)n2)CCN(C2COC2)C3)cc1`: the Potency in assay [1] is 1930 nM (active); in assay [2], 1370 nM (active); in assay [3] it was 3060 nM (active); in assay [4], 1530 nM (active).
The like results for `C/C=C(\C)C(=O)OC(C)(C)[C@H]1Cc2cc3ccc(=O)oc3cc2O1` were, in that order, “inactive”, “inactive”, “inactive” and “inactive”.
The like results for `CCC(=O)OCC(=O)[C@@]1(OC(=O)CC)[C@@H](C)C[C@@H]2[C@H]3CCC4=CC(=O)C=C[C@]4(C)[C@@]3(F)[C@@H](O)C[C@@]21C` were, in that order, “inactive”, “inactive”, “inactive” and “inactive”.
The like results for `COc1cc2c(O)c3c(c(-c4ccc5c(c4)OCO5)c2cc1OC)C(=O)OC3` were, in that order, “inactive”, “inactive”, “inactive” and “inactive”.
Take `CC(C)(O[C@@H]1O[C@H](CO)[C@@H](O)[C@H](O)[C@H]1O)[C@@H]1CC=C(C(=O)O)CC1`: the Potency entry in assay [1], in assay [2], in assay [3] and in assay [4] was “inactive” throughout.
For the compound `C[C@@H](O)CCCCn1c(=O)c2c(ncn2C)n(C)c1=O`, the Potency entry in assay [1], in assay [2], in assay [3] and in assay [4] was “inactive” each time.
As for `CCCCCCCCCCCC(C)=O`, the Potency result in assay [1], in assay [2], in assay [3] and in assay [4] was “inactive” each time.
Consider `C[C@]12CCC3C(CC[C@H]4C[C@@H](O)CC[C@]34C)C1C[C@@H](O)C2=O` (stereo not given in full), for which the Potency entry in assay [1], in assay [2], in assay [3] and in assay [4] was “inactive” throughout.
Consider `COc1cc2c(cc1OC)[C@@H]1Cc3cc4c(cc3[C@H](C2)N1C)OCO4`, for which the Potency result in assay [1], in assay [2], in assay [3] and in assay [4] was “inactive” in each case.
As for `CC1=CC(=O)CCC1`, the Potency result in assay [1], in assay [2], in assay [3] and in assay [4] was “inactive” in each case.
Take `c1ccc2cnccc2c1`: the Potency result in assay [1], in assay [2], in assay [3] and in assay [4] was “inactive” each time.
`C=CC1CN2CCC1CC2C(O)c1ccnc2ccc(OC)cc12` (stereo not given): the Potency result in assay [1], in assay [2], in assay [3] and in assay [4] was “inactive” in each case.
As for `CCN1CCN(C(=O)N[C@H](C(=O)N[C@@H]2C(=O)N3C(C(=O)O)=C(CSc4nnnn4C)CS[C@@H]23)c2ccc(O)cc2)C(=O)C1=O`, the Potency entry in assay [1], in assay [2], in assay [3] and in assay [4] was “inactive” throughout.
As to `C=O`, the Potency result in assay [1], in assay [2], in assay [3] and in assay [4] was “inactive” in each case.
`CCC(=O)NC[C@H](Cc1ccc(OCCc2nc(-c3ccccc3)oc2C)cc1)NC(C)=CC(=O)c1ccc(C(F)(F)F)cc1`: the Potency result in assay [1], in assay [2], in assay [3] and in assay [4] was “inactive” throughout.
`COc1cc2ccc(=O)oc2c(O)c1O`: the Potency result in assay [1], in assay [2], in assay [3] and in assay [4] was “inactive” throughout.
For `CC(C)(O)[C@@H]1Cc2c(ccc3ccc(=O)oc23)O1`, the Potency result in assay [1], in assay [2], in assay [3] and in assay [4] was “inactive” in each case.
Take `CC=C(C)C(=O)OC1CCN2CC=C(COC(=O)C(O)(C(C)OC)C(C)(C)O)C12` (stereo not given): the Potency result in assay [1], in assay [2], in assay [3] and in assay [4] was “inactive” throughout.
For `CC(=O)O[C@@H]1[C@H](OC(=O)CC(C)C)c2c(ccc3ccc(=O)oc23)OC1(C)C`, the Potency result in assay [1], in assay [2], in assay [3] and in assay [4] was “inactive” each time.
For the compound `COc1ccc(CCC(N)=O)cc1OC`, the Potency result in assay [1], in assay [2], in assay [3] and in assay [4] was “inactive” in each case.
As to `CC1(C)C=Cc2c(c3ccccc3[nH]c2=O)O1`, the Potency result in assay [1], in assay [2], in assay [3] and in assay [4] was “inactive” throughout.
Take `C=C1C(=O)OC2C=C(CO)CCC=C(CO)CC(OC(=O)C(C)C)C12` (stereo not given): the Potency result in assay [1], in assay [2], in assay [3] and in assay [4] was “inactive” each time.
Consider `C[C@]12C=CC(=O)N[C@@H]1CC[C@H]1[C@H]3CC[C@@H](C(=O)Nc4cc(C(F)(F)F)ccc4C(F)(F)F)[C@@]3(C)CC[C@@H]12`, for which the Potency result in assay [1], in assay [2], in assay [3] and in assay [4] was “inactive” in each case.
As for `COc1cc2c(c3oc(-c4ccccc4)cc(=O)c13)C=CC(C)(C)O2`, the Potency result in assay [1], in assay [2], in assay [3] and in assay [4] was “inactive” each time.
For `CC(C)(O)C1CC[C@@](C)([C@@H]2CC[C@]3(C)[C@H]2[C@H](O)CC2[C@@]4(C)CCC(O)C(C)(C)C4C(OC4OC(CO)C(O)C(O)C4O[C@@H]4OCC(O)C(O)C4O)C[C@]23C)O1` (stereo not given in full), the Potency entry in assay [1], in assay [2], in assay [3] and in assay [4] was “inactive” each time.
For `O=c1ccc2cc3ccoc3c(O)c2o1`, the Potency result in assay [1], in assay [2], in assay [3] and in assay [4] was “inactive” each time.
Consider `Cc1nc(C(N)=O)nc2ccccc12`, for which the Potency entry in assay [1], in assay [2], in assay [3] and in assay [4] was “inactive” throughout.
Regarding `C=C(C)[C@@H](O)COc1c2ccoc2cc2oc(=O)ccc12`, the Potency entry in assay [1], in assay [2], in assay [3] and in assay [4] was “inactive” throughout.
